# Data as given in PubChem BioAssay (NCI).
# Compounds without any hit were thinned out: in the full panel of roughly 79,000, 15% have a hit. Unmarked numbers belong to inactive results. The source made the active and inactive calls. Cut-off read from the data, not from the text of the source: active = growth inhibition above about 70%; inactive = the rest.
# What was measured:
# [1] = NCI Yeast Anticancer Drug Screen. Data for the rad50 strain (AID 155);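 note: 0% = growth of vehicle-only cultures of the same strain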; conditions: S. cerevisiae rad50 strain growth inhibition; at 50.0 µM; stronger effect = higher value
# Summary of the method: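 Compounds were tested on a yeast strain with an engineered DNA damage repair alteration; the reported value is growth inhibition normalised to vehicle treatment.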
# [2] = NCI Yeast Anticancer Drug Screen. Data for the mec2-1 strain (AID 157); conditions: S. cerevisiae mec2-1 strain, at 50.0 µM, stronger effect = higher value
# Summary of the method: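 Strain: mec2-1 (DNA repair/cell cycle alteration). Compound exposure, then growth measured; inhibition expressed relative to vehicle.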
# [3] = NCI Yeast Anticancer Drug Screen. Data for the sgs1 mgt1 strain (AID 161);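 note: 0% = growth of cultures given vehicle only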; conditions: S. cerevisiae sgs1 mgt1 strain, at 50.0 µM, stronger effect = higher value
# Summary of the method: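 Inhibition of yeast growth, normalised to vehicle-treated controls, is reported for a strain bearing genetic alterations in DNA damage repair.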
# [4] = NCI Yeast Anticancer Drug Screen. Data for the cln2 rad14 strain (AID 165);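 note: 0% = growth equal to vehicle treated cultures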; conditions: S. cerevisiae cln2 rad14 strain, at 50.0 µM, stronger effect = higher value
# Summary of the method: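 Compounds are applied to the cln2 rad14 yeast strain, and growth is then compared with that of vehicle-treated cultures to give inhibition.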
# [5] = NCI Yeast Anticancer Drug Screen. Data for the bub3 strain (AID 167); conditions: S. cerevisiae bub3 mutant strain, at 50.0 µM, stronger effect = higher value
# Summary of the method: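 Growth of a checkpoint-deficient yeast mutant is measured after compound exposure. Values represent inhibition relative to vehicle.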
# [6] = NCI Yeast Anticancer Drug Screen. Data for the mlh1 rad18 strain (AID 175); conditions: S. cerevisiae mlh1 rad18 strain growth inhibition; at 50.0 µM; stronger effect = higher value
# Summary of the method: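 Read-out is yeast growth inhibition, calculated against vehicle-only controls. The compound was applied to a strain engineered with DNA damage repair alterations.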
SMILES,growth inhibition [1],growth inhibition [2],growth inhibition [3],growth inhibition [4],growth inhibition [5],growth inhibition [6]
OC1CCCSc2ccccc21 (stereo unspecified),19.6%,1%,-4.8%,8%,2.8%,-1.45%
COc1ccc(NC(=O)Nc2ccc(-c3ccc(NC(=O)Nc4ccc(OC)cc4)c(C)c3)cc2C)cc1,-30.1%,-41.4%,-8.5%,-3.25%,-24.1%,-23.6%
CC1NNC(=S)NN1,-19.3%,1.35%,0.85%,-9.7%,1.4%,11.8%
O=C(O)[C@@H]1[C@@H]2C[C@@H]3[C@H](OC(=O)[C@@H]31)[C@@H]2O,-20.9%,-12.2%,-25.4%,1.9%,-15.8%,-41.4%
CCc1cc2c(cc1COC(C)=O)C(C)(C)CCC2(C)C,-10.8%,-19.4%,5.5%,-13.8%,4.3%,-31.9%
CC(=O)OCC1OC(n2c(-c3ccc(C)cc3)cc(-c3ccccc3)c(C#N)c2=S)C(OC(C)=O)C(OC(C)=O)C1OC(C)=O (stereo unspecified),17.9%,9.35%,6.15%,-8.55%,27.9%,27.8%
Cc1cc(-c2cc(C)on2)no1,-44.7%,-2.75%,-15.9%,-30.1%,-6.15%,-3.25%
O=C1OCC(Cc2ccc3c(c2)OCO3)[C@H]1Cc1ccc(O)cc1 (stereo partly specified),1.45%,-18%,17.6%,21.9%,19.3%,-5.9%
COc1ccc(NC(=O)Nc2ccc(NC(C)=O)cc2)c(OC)c1,-6%,-18.2%,14.5%,7.65%,17.1%,10.7%
CCC1=CCN(c2cc(C)ccn2)OC1c1ccc(OC)cc1 (stereo unspecified),47.9%,6.15%,48.4%,14.3%,61%,6.35%
N#CC(C#N)=C1CCNCC1,-12.8%,-5.5%,-6.3%,-8.35%,3.65%,0.9%
CCC(CO)Nc1nncc2ccccc12 (stereo unspecified),2.4%,-3.45%,1.35%,-31.5%,-10.6%,-12.3%
COc1ccc(/C=C2\Oc3cc(OC(C)=O)ccc3C2=O)cc1,-66.9%,-44.6%,-15.2%,12.2%,-14.6%,-21.8%
COC(=O)C(C/C=C(\C)c1ccccc1)C(C)=O (stereo unspecified),-13.1%,-23.7%,-25%,19.1%,-23.1%,-0.35%
O/N=C/c1ccccn1,-0.95%,-31.9%,-5.6%,6.85%,-9.5%,0%
Cc1cc(=O)c2cc3ccc4cccc5ccc(c2[nH]1)c3c45,-12.6%,-8.35%,-10.1%,-24.3%,-6.85%,-5.85%
O=C(c1ccccc1)C(c1ccccc1)C1(O)C(=O)Nc2c(Cl)ccc(Cl)c21 (stereo unspecified),-18.1%,10.6%,5%,-0.05%,-8.1%,-29.2%
CCOC(=O)C1=C(C)Oc2cc3c(cc2C1c1ccc(OC)cc1)OCO3 (stereo unspecified),3.9%,5.8%,23.5%,-39.8%,31.4%,6.65%
NCCCCCOCCCCCN,3.4%,-0.25%,-7%,-8.1%,3.8%,-1.65%
Cc1cc(OCCCCCCC[N+](C)(C)Cc2ccc([N+](=O)[O-])o2)c(C(C)C)cc1Cl,99.6% (active),99.8% (active),99.8% (active),99.6% (active),99.5% (active),99.7% (active)
S=C1c2cc(Cl)ccc2NC(=NC2CCCC2)C2CSCN12 (stereo unspecified),7.65%,14.7%,51.5%,-3.25%,33.3%,28.5%

SMILES,growth inhibition [1],growth inhibition [2],growth inhibition [3],growth inhibition [4],growth inhibition [5],growth inhibition [6]
CNC(=O)c1ccccc1C(=O)c1ccccc1OC,7.5%,-11.7%,-3.05%,-25.1%,17.4%,2.15%
CCOC(=O)C1CN2C(=O)CCC2C1=O (stereo unspecified),-5.65%,15.2%,8.7%,-5.85%,15.4%,4.7%
CC1=C2CCOC2=Nc2ccccc2O1,15.8%,-6.3%,11.3%,-1.8%,-14.6%,-6.2%
COCC(Cl)/C(N)=N\S(=O)(=O)c1ccc(Cl)cc1 (stereo unspecified),5.8%,-17.4%,15.2%,14.8%,26.2%,4.95%
N#Cc1nnc2cc(-c3ccccc3)nn2c1-c1ccco1,27.9%,11.2%,16.3%,35.5%,28.1%,31.4%
CC1CCOC(C)(Cc2ccccc2)O1 (stereo unspecified),-2.8%,-3.05%,-6.9%,-58.8%,-18.1%,-10.9%
C/C(=N\NS(=O)(=O)c1ccccc1)c1ccc(Cl)c(Cl)c1,-19.3%,-10%,-18.9%,2.25%,10.5%,-38.5%
CCOC(=O)C(NCc1cccc(C(F)(F)F)c1)(NC(=O)c1ccccc1)C(F)(F)F (stereo unspecified),12.2%,-0.95%,-1.95%,17.9%,8.4%,25%
CCOC(=O)C(=CNc1cc(OC)cc2cccnc12)C(=O)OCC,-12.8%,4.1%,0.15%,18.8%,16.1%,-11.4%
Cc1ccc(Cl)cc1NC(=O)Oc1cc(C)c(Cl)c(C)c1,1%,8.2%,-4.1%,6.85%,25.7%,4.35%
Cn1nnc2c(C(N)=O)ncn2c1=O,-11.4%,-18.5%,-28.5%,-25.2%,-26.6%,-77%
O=C(O)c1cccc(-n2cnc3c(=O)[nH]cnc32)c1,-0.25%,-3.85%,-5.85%,-9.15%,8.6%,-14.2%
CC(=O)N(CN1C(=O)CCC1C(=O)O)c1cccc(O)c1 (stereo unspecified),8.45%,9%,-10.2%,-5.7%,-12.7%,-66.7%
COc1cc2c(cc1OC)C1(CCCl)C3CC4C(=CCOC5CC(=O)N2C1C54)CN3C(=O)Cc1ccccc1 (stereo unspecified),40.2%,4.95%,16.4%,11.2%,5.9%,23.6%
O=C1C(N=Nc2ccc(S(=O)(=O)Nc3ccccn3)cc2)C(=O)N(c2ccccc2)C(=S)N1c1ccccc1,8.8%,6.1%,8.25%,18.3%,-1.25%,23.6%
Cc1ccc(/C=N/NC(=O)c2ccc(C)cc2)cc1,-14.9%,-10.2%,-4.5%,-13.7%,-16.2%,-11.9%
C/C=C(\C(=C\C)c1ccc(OC(=O)c2ccccc2)c(C2CCCCC2)c1)c1ccc(O)c(C2CCCCC2)c1,49%,34.5%,44.9%,30.4%,2.95%,45.8%
CCCCCCCCCCCC(=O)Oc1c(Cl)cc(Cl)c(OC(=O)C(=O)Oc2c(Cl)cc(Cl)c(OC(=O)CCCCCCCCCCC)c2Cl)c1Cl,-26.1%,-21.9%,-11.2%,16.9%,-4.2%,-19.9%
c1ccc(-c2csc3[n+]2CCN3)cc1,18.6%,13.9%,12.8%,5.3%,2.8%,14.2%
COc1ccc2c(c1)C(C)(C(N)=O)CCC2 (stereo unspecified),3.25%,4.8%,3.7%,5.5%,-12.2%,-13.2%
